L3MBTL1 inh – qHTS Assay for the Inhibitors of L3MBTL1; Lethal(3)malignant brain tumor-like protein 1 (Homo sapiens), Q9Y468; AID 485360, 2010; AlphaScreen L3MBTL1–H3K9me1 peptide binding; Potency, µM (titrated, usually from 57.1 µM), inactives show top-dose activity, negative = inhibition, hits mostly inhibitors; hit rate 0.66% among 230,000; also: % is scaled to controls: 0 for no effect and ±100 for the full control effect; nearly all actives have a fitted effect of over 60% in size
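AlphaScreen proximity signal between nickel-chelate acceptor and streptavidin donor beads (final 10 ug/mL) reports binding of 50 nM L3MBTL1 to 75 nM biotin-H3 K9me1 peptide; complex incubated with compounds 30 min at room temperature; cefsulodin titration as control.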
HP1b binding inh – HTS for Inhibitors of HP1-beta Chromodomain Interactions with Methylated Histone Tails. AlphaScreen HP1-beta / biotin-H3K9me3 peptide binding. Potency, µM (series often up to 114 µM), inactives show at the top dose activity change, negative = inhibition, usual class: inhibitors. hit rate 0.56% among 390,000; also: nearly all actives have a fitted effect of over 70% in size
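Compound inhibition of the preformed complex between 50 nM HP1-beta and 50 nM biotinylated H3K9me3 peptide was read by AlphaScreen. Buffer was PBS pH 7.4 with 0.01% Tween-20. Incubations ran 30 min at room temperature, with 10 ug/mL donor/acceptor beads.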
G9a inh – qHTS Assay for Inhibitors of Histone Lysine Methyltransferase G9a | Histone-lysine N-methyltransferase EHMT2 (Homo sapiens), Q96KQ7 | G9a H3K9 monomethylation, AlphaScreen, 2 h | Potency, µM (top dose mostly 102 µM), without a hit: at the highest dose activity, negative = inhibition, actives largely listed as inhibitors | hit rate 8.8% among 350,000 | AID 504332, 2011; also: % is scaled to controls: 0 for no effect and ±100 for the full control effect; nearly all actives have a fitted effect of over 75% in size
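Signal arises when biotinylated H3K9 peptide, once monomethylated, bridges streptavidin donor and antibody-captured acceptor beads. Enzyme at 20 nM was preincubated 15 min with test compounds; peptide 500 nM and SAM 20 uM then reacted for 2 h.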
GLS inhibitor – qHTS for Inhibitors of Glutaminase (GLS). Glutaminase kidney isoform, mitochondrial (Homo sapiens), O94925. GLS enzymatic activity, qHTS titration. Potency, µM (series often up to 45.5 µM), inactives show top-dose activity change, negative = inhibition, hits mostly inhibitors. hit rate 0.21% among 410,000. AID 624170, 2012; also: % is scaled to controls: 0 for no effect and ±100 for the full control effect
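hKGA; 45 mM KH2PO4 pH 8.2 + 0.02% Tween-20; cpd via pin tool; 1 mM Gln soln; GluOx/HRP/Amplex Red; RT 30 min; fluor. t0 & final.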
BAZ2B inh – qHTS Assay for Inhibitors of BAZ2B | Bromodomain adjacent to zinc finger domain protein 2B (Homo sapiens), Q9UIF8 | Potency, µM (doses to about 114 µM), without a hit: at the highest dose activity change, negative = inhibition, usual class: inhibitors | AlphaScreen BAZ2B-H3K14Ac peptide displacement | hit rate 4.4% among 360,000; also: % is scaled to controls: 0 for no effect and ±100 for the full control effect; nearly all actives have a fitted effect of over 60% in size
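Inhibition is scored as reduced AlphaScreen emission. The BAZ2B/b-H3(5-23)K14Ac complex (50 nM each) in PBS pH 7.4, 0.01% Tween-20 meets compound (up to 110 uM) for 30 min at RT before bead addition.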
JMJD2A Tudor – qHTS Assay for Inhibitors of JMJD2A-Tudor Domain | Lysine-specific demethylase 4A (Homo sapiens), O75164 | AlphaScreen JMJD2A-Tudor / H3K4me3 peptide binding | Potency, µM (titrated, usually from 114 µM), inactives show at the highest dose activity change, negative = inhibition, usual class: inhibitors | hit rate 4.4% among 390,000; also: % is scaled to controls: 0 for no effect and ±100 for the full control effect; nearly all actives have a fitted effect of over 50% in size
Target sequence (O75164 whole entry, looked up, the tested form may be a part): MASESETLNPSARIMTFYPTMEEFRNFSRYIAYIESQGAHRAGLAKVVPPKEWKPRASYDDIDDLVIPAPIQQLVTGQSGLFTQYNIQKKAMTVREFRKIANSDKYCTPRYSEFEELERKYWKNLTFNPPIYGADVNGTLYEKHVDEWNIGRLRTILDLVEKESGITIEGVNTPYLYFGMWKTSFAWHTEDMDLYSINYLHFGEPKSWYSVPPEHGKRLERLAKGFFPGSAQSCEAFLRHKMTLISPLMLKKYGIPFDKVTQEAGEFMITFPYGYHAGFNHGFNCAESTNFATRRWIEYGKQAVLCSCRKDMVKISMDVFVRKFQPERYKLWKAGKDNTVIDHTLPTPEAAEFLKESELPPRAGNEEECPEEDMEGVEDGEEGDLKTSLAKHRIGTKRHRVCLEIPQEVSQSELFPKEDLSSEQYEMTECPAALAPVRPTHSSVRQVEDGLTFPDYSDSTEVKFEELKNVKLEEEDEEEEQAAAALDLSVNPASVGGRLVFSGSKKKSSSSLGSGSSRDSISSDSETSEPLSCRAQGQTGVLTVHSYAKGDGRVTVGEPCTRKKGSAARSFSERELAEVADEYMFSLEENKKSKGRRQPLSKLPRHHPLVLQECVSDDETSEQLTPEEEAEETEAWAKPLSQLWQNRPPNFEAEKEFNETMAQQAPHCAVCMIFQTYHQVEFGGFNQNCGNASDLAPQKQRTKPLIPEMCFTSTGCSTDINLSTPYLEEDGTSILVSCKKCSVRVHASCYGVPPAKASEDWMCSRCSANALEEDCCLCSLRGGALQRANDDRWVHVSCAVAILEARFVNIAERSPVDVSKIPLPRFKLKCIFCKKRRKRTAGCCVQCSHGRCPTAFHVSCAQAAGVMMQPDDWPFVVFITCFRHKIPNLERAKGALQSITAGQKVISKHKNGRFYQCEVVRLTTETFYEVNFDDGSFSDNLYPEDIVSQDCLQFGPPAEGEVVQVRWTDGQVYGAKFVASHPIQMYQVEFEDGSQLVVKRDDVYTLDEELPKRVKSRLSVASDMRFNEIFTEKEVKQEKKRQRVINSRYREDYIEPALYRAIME
Starred values were filed as active, the others as inactive; ? = inconclusive; · = no result shown; [ ] = remark or other dose. An excerpt weighted towards active compounds, which were near 10% of everything screened. Calls follow the shape of the dose curve; as a rule, active = well fitted curve in the direction sought with a large enough effect; inconclusive = small, poorly fitted or top-dose-only effect, or another doubt; inactive = no such curve, though single readings can be large; an effect the other way counts as inactive or inconclusive. Potency is read from the fitted curve at half-maximal effect.

SMILES	L3MBTL1 inh	HP1b binding inh	G9a inh	GLS inhibitor	BAZ2B inh	JMJD2A Tudor
CCOC(=O)c1ccc(N2C(=O)CC(N3CCCC(C)C3)C2=O)cc1 (stereo unspecified)	·	40%	10µM*	0%	4%	-6%
Cc1ccc(CC(=O)NCc2ccc(Cl)cc2)cc1	1%	?	-9%	-29%	?	?
CC(=O)N1CCc2c(sc3c2c(=O)n(-c2ccccc2Cl)c(=O)n3C)C1	·	27%	-3%[59 µM]	?	-3%	-2%
OCCN1CCN(Cc2ccc3ccccc3c2)CC1	-13%	?	·	0%	50µM*	20µM*
COc1ccc2cc3cc(C(=O)Nc4ccccc4C)oc3nc2c1	·	7%	?	-10%	·	-26%
CCOc1ccc(OCC)c(C2C(C#N)=C(N)N(c3cccnc3)C3=C2C(=O)CC(C)(C)C3)c1 (stereo unspecified)	-9%	41%	50µM*	-3%	?	-10%
O=C(CSc1ncnc2nc[nH]c12)c1ccc2ccccc2c1	22%	17%	-12%[59 µM]	2%	-22%	79µM*
Cc1ccnc(NS(=O)(=O)c2ccc(N3C(=O)c4c(Cl)c(Cl)c(Cl)c(Cl)c4C3=O)cc2)n1	8%	?	?	-9%	?	89µM*
COc1cccc(NC(=O)c2sc3nc(C)c(C(=O)Nc4ccc(C)cc4C)c(-c4ccco4)c3c2N)c1	·	56%	-16%[59 µM]	-2%	-2%	-13%
O=C(Cc1ccccc1)NCc1n[nH]c(=S)n1-c1ccc(Br)cc1	·	8%	?	?	-18%	?
CC(C)c1ccc(S(=O)(=O)/N=C2/C=CC(=O)c3ccccc32)cc1	·	·	11µM*	·	7.9µM*	·
O=c1[nH]c(=S)[nH]nc1Cc1ccccc1	22%	28%	40µM*	-5%	-7%	?
CCN(CC(=O)Nc1c(C(=O)OC)[nH]c2ccc(Cl)cc12)c1ccc2c(c1)OCO2	-18%	?	28µM*	29%	40µM*	56µM*
O=C(NCc1n[nH]c(=S)n1-c1cccc(Cl)c1)c1cccs1	-15%	?	20µM*	-11%	-4%	20µM*
Cc1ccc(-n2cnc3cc(C(=O)NC4CCCCCC4)ccc32)c(C)c1	·	19%	-35%[59 µM]	2%	-17%	?
COc1ccc(-c2ocnc2C(=O)N2CCN(Cc3cccnc3)CC2)cc1	0%	39%	-7%	1%	-4%	-12%
S=c1[nH]c2ccccc2n1CCc1ccncc1	·	45%	·	2%	·	?
Oc1ccc(/C=N/N(Cc2ccccc2)c2ccccc2)c(O)c1O	·	?	28µM*	?	28µM*	56µM*
Oc1cccc(/C=N/N(Cc2ccccc2)c2ccccc2)c1	-6%	-14%	-20%	-7%	?	?
Cc1cccc(C(=O)Nc2cccc(C(=O)N3CCOCC3)c2)c1	·	22%	12%[59 µM]	-1%	2%	-8%
Brc1ccc(-c2csc(NNC3=NCCCCC3)n2)cc1	-20%	-22%	13µM*	-2%	35µM*	?
COc1ccc(CN2CC(=O)N(c3cc(Cl)ccc3C)C2=S)cc1OC	·	7%	71µM*	13%	4%	-31%
CCc1nc(Nc2ccccc2F)c2oc3ccccc3c2n1	·	35%	50µM*	0%	56µM*	-4%
NC(=O)N/N=C/c1cn(-c2ccccc2)nc1-c1cccs1	-7%	18%	-34%	-13%	-32%	-4%
CC(NC(=O)c1cccs1)c1ccccc1 (stereo unspecified)	·	36%	·	4%	·	-5%
SMILES	L3MBTL1 inh	HP1b binding inh	G9a inh	GLS inhibitor	BAZ2B inh	JMJD2A Tudor
O=C(O)Cc1c(O)ccc2ccccc12	10%	30%	6%[12.7 µM]	-3%	-11%	-3%
COc1ccc(-c2nc(SC)n(C)c(=O)c2C#N)cc1OC	·	7%	-16%[2.33 µM]	7%	-11%	-14%
COc1cc(NC(=O)CSc2ccc(-c3sc(C)nc3C)nn2)cc(OC)c1	·	26%	-10%[59 µM]	1%	-31%	-11%
N#Cc1ccccc1OCC(=O)OCC(=O)NC1CCCCCC1	-1%	29%	-1%[59 µM]	0%	-2%	-2%
OC1CC(c2ccco2)NC2(CCCCC2)C1 (stereo unspecified)	-4%	-55%	8.9µM*	-1%	?	7.9µM*
Cc1nc([N+](=O)[O-])c(C(=O)OCc2cccc(Br)c2)n1C	·	33%	50µM*	0%	-17%	-16%
CCCN1CCN(CCNC(=O)Nc2ccc(OC)cc2OC)CC1	·	23%	-4%[59 µM]	10%	-12%	-11%
O=[N+]([O-])c1ccc(OCCOCCOc2ccc([N+](=O)[O-])cc2)cc1	·	13%	-8%[59 µM]	1%	-4%	-12%
CCn1c(-c2ccco2)nc2ccccc21	-3%	58%	6.3µM*	6%	18%	-23%
CCCS(=O)(=O)c1c(S(=O)(=O)CCC)c2cnccn2c1C(=O)c1ccc(CC)cc1	-5%	11%	-39%[59 µM]	1%	-3%	-34%
CCOc1ccccc1NC(=O)N(Cc1ccc(C)o1)C1CCN(C(C)=O)CC1	·	2%	-7%[59 µM]	-2%	-21%	-23%
COc1ccc(C2=C(C)C(N3CCC(C(=O)NCc4ccco4)CC3)=NS2(=O)=O)cc1	·	13%	3%[59 µM]	-2%	-15%	-6%
COC(=O)Cc1[nH]n(-c2ccccc2)c(=O)c1C(C)=Nc1ccccc1	2%	0%	50µM*	12%	-30%	-23%
COc1ccc2cc(C(=O)/C=C/c3cc(OC)c(O)c(OC)c3)ccc2c1	·	?	50µM*	-14%	?	?
Cc1ccccc1-c1nc(CN2CCC(C(=O)NCc3ccccc3Cl)CC2)c(C)o1	·	19%	-25%[59 µM]	5%	?	-17%
Cc1cccc(N2CCN(C(=O)COc3cccc4c3OC(C)(C)C4)CC2)c1C	15%	54%	45µM*	-5%	13%	-13%
C/C(=N/Nc1ccnc2cc(Cl)ccc12)c1ccc(N)cc1	-15%	-8%	1.8µM*	16%	45µM*	?
CC1CCc2[nH]c3ccc(C(=O)N(C)CC(=O)Nc4ccccc4Br)cc3c2C1 (stereo unspecified)	?	-38%	45µM*	-3%	?	?

Screens: PubChem, National Center for Advancing Translational Sciences (NCATS)
